Source: PubChem BioAssay AID1159580 (chemical genetic matrix, 2015)
In all, about 5,500 compounds went through this assay and about 2,000 (36%) were called active. Not shown: some 18% with an inconclusive outcome. Rule as the data show it: active = normalized growth mostly below about 0.91 (no sharp cut-off); inconclusive = no clear call, values can overlap the other calls; inactive = mostly above about 0.92. Some of the results follow.

Assay: chemical genetic growth profiling, strain panel (AID 1159580);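 also: tested at 20 µM; growth read once vehicle control cultures reached saturation at 30 °C; 1 = growth at the plate median or of vehicle wells; lower values mean less growth of the strain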
Conditions: S. cerevisiae deletion strains, growth OD
[1] = locus YAL013W, strain DEP1, active compounds read low
[2] = locus YAL040C, strain CLN3, active compounds read low
[3] = locus YCL061C, strain MRC1 (second series), active compounds read low
[4] = locus YDR363W, strain ESC2, active compounds read low
[5] = locus YER002W, strain NOP16, active compounds read low
[6] = locus YMR263W, strain SAP30, active compounds read low
[7] = locus YNL153C, strain GIM3, active compounds read low
[8] = locus YNL175C, strain NOP13, active compounds read low
[9] = locus YNL197C, strain WHI3, active compounds read low
[10] = locus YNL224C, strain SQS1, active compounds read low
[11] = locus YOR083W, strain WHI5 (second series), active compounds read low

Measured: normalized growth

O=C(O)/C=C/C(O)c1ccc(Cl)cc1 (centres undefined)
inactive: [1] 0.986 | [2] 1.07 | [3] 0.982 | [4] 1.02 | [5] 1 | [6] 0.983 | locus YMR307W, strain GAS1, active compounds read low 1.03 | [7] 0.997 | [8] 0.997 | [9] 0.986 | [10] 0.98 | [11] 0.998 | locus YPL241C, strain CIN2, active compounds read low 0.985

CC(N)c1cccc(Cl)c1Cl (centres undefined)
inactive: [1] 1.01 | [2] 0.969 | [3] 1 | locus YDR150W, strain NUM1, active compounds read low 0.996 | [4] 1.08 | [5] 1.01 | locus YGR078C, strain PAC10, active compounds read low 0.981 | locus YJR075W, strain HOC1, active compounds read low 1.02 | [6] 1 | locus YNL128W, strain TEP1, active compounds read low 1.01 | [7] 0.972 | [8] 0.981 | [9] 0.953 | [10] 1.01 | [11] 1.01 | locus YPL055C, strain LGE1, active compounds read low 1.07
